# Where “and” joins values, the source holds several entries; their conditions need not be identical. Equal entries are not always repeated.
# Molecular target: C-X-C chemokine receptor type 6 (Homo sapiens) (UniProt O00574)
# Experiment: apelin receptor (APJ) antagonists, SAR follow-up, counter-screen for CXCR6 antagonist project, cell-based, beta-arrestin, DiscoveRx, panel, CHO-K1 (AID 651598)
# Settings: CHO-K1 PathHunter beta-arrestin luminescence, antagonist mode; run 1, at 80 µM (top of the series)
# Chain of C-X-C chemokine receptor type 6 (Homo sapiens) (O00574 whole entry, looked up): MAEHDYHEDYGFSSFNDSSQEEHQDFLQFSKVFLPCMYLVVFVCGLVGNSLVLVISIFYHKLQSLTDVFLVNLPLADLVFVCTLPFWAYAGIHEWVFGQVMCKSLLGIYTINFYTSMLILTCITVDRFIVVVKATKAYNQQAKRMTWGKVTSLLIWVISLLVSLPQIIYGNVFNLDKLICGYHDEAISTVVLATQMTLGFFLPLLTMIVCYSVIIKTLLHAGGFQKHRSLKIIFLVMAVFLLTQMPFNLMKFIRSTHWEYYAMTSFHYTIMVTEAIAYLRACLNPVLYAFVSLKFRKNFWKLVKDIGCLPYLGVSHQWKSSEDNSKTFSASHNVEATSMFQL
row,Structure (SMILES),inhibition
1,COc1cc(C(=O)NC2CC3CCC(C2)N3CC(=O)Nc2ccccc2)cc(OC)c1OC (stereo not drawn),59.5% and 13.9%
2,COc1cc(C(=O)NC2CCN(CC(=O)Nc3ccccc3)CC2)cc(OC)c1OC,4.26%
3,COc1cc(C(=O)NC2CC3CCCC(C2)N3CC(=O)Nc2ccccc2)cc(OC)c1OC (stereo not drawn),89.3% and 49.6% and 26.4%

# Reference: PubChem BioAssay AID651598 (Sanford-Burnham Center for Chemical Genomics, 2012)
